What all share (conditions): 25 µM; exposure: 24-48 hpf
The test system of assay [1] is Danio rerio Tg(wt1b:EGFP) embryo, pronephros. Kind of assay: glomerular separation, fold change vs DMSO control; higher = glomeruli further apart (abnormal). Put shortly: (§1)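 Every feature is expressed as a fold change relative to the averaged DMSO-treated embryos of the same day. The exposure ran from 24 to 48 hpf at 28.5°C, with dechorionated Tg(wt1b:EGFP) zebrafish embryos in HEPES-buffered E3 containing 0.003% PTU, 0.5% DMSO and 25 μM compound. Dorsal pronephros images taken in agarose-filled 96-well plates were reduced to maximum projections, on which 16 reference points were set by hand in Fiji for a macro to compute distances and angles. Values more than 2 SD from the feature mean were not used.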

For assay [2] the test system is unchanged. Kind of assay: glomerular width (mean of left and right), fold change vs DMSO control; higher = wider glomerulus. Put shortly:
as §1

Assay [3] has the same test system. Kind of assay: fraction of imaged embryos annotated as normal kidney; higher = less nephrotoxic; extreme values may be limits of the assay. The gist of the method: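 Dechorionated Tg(wt1b:EGFP) zebrafish embryos were incubated with 25 μM compound in 0.5% DMSO, 5 mM HEPES-buffered E3 and 0.003% PTU from 24 to 48 hpf at 28.5°C. Pronephroi were then imaged by widefield fluorescence, and the fraction of embryos per treatment assigned by hand to the normal-kidney category is given.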

Assay [4] has the same test system. Kind of assay: pronephric angle neck segment to proximal convoluted tubule (mean of left and right), fold change vs DMSO control; higher = larger pronephric angle. The gist of the method:
as §1

Structures are written as SMILES. Counter-ions that a name gives are not always drawn. ± gives the standard deviation or the standard deviation of the averaged measurements.

On to `CNCC(O)c1ccc(OC(=O)C(C)(C)C)c(OC(=O)C(C)(C)C)c1` (centres undefined) [Dipivefrin hydrochloride], for which the glomerular separation in assay [1] turned out to be 0.794 ± 0.16. The glomerular width in assay [2] was 1.04 ± 0.036. Also, the “fraction of imaged embryos annotated as normal kidney” value (shortened to “fraction of imaged embryos annotated”) in assay [3] is 0.833. Besides, the “pronephric angle neck segment” value in assay [4] is 1.03 ± 0.081.

With `COc1ccccc1O` [Guaiacol], in assay [1], the glomerular separation came out at 1.03 ± 0.3. The glomerular width in assay [2] was 1.007 ± 0.0036. Moreover, in assay [3], the “fraction of imaged embryos annotated” value was 0.917. Moreover, the “pronephric angle neck segment” value in assay [4] was 1.02 ± 0.035.

`O=C1CCc2ccc(OCCCCN3CCN(c4cccc(Cl)c4Cl)CC3)cc2N1` [Aripiprazole] had a glomerular separation in assay [1] of 0.976 ± 0.16. In assay [2], this compound returned a glomerular width of 0.888 ± 0.06. In addition, the “fraction of imaged embryos annotated” value in assay [3] was 1. For the same compound, the “pronephric angle neck segment” value in assay [4] turned out to be 1.08 ± 0.033.

In turn, `CN(C)CCCC1(c2ccc(F)cc2)OCc2cc(C#N)ccc21` (centres undefined) [Citalopram Hydrobromide] had a glomerular separation in assay [1] of 1.21 ± 0.7. This compound also yielded a glomerular width in assay [2] of 0.991 ± 0.035. Moreover, the “fraction of imaged embryos annotated” value in assay [3] was 0.667. The “pronephric angle neck segment” value in assay [4] was found to be 0.956 ± 0.032.

As to `COc1ccc(-c2cc(=S)ss2)cc1` [Anethole-trithione], the glomerular separation in assay [1] turned out to be 1.04 ± 0.42. In addition, the glomerular width in assay [2] amounted to 0.886 ± 0.027. The “fraction of imaged embryos annotated” value in assay [3] was 0.909. The “pronephric angle neck segment” value in assay [4] was 1.04 ± 0.066.

Turning to `Cc1cnc(C(=O)O)c[n+]1[O-]` [Acipimox], in assay [1], the glomerular separation came out at 1.01 ± 0.23. The glomerular width in assay [2] worked out at 1.015 ± 0.0095. In assay [3], the “fraction of imaged embryos annotated” value came to 1. In assay [4], the “pronephric angle neck segment” value worked out at 0.94922 ± 0.00089.

`CCN(CC)CCOC(=O)C1(c2ccc([N+](=O)[O-])cc2)CCCC1` [Nitrocaramiphen hydrochloride] showed a glomerular separation in assay [1] of 0.899 ± 0.43. The glomerular width in assay [2] turned out to be 0.971 ± 0.037. The “fraction of imaged embryos annotated” value in assay [3] stood at 0.909. Further, in assay [4], the “pronephric angle neck segment” value is 0.984 ± 0.075.

`CC(CCc1ccc(O)cc1)NCCc1ccc(O)c(O)c1` (centres undefined) [Dobutamine hydrochloride] came in with a glomerular separation in assay [1] of 0.82 ± 0.23. The glomerular width in assay [2] is 0.999 ± 0.032. Moreover, the “fraction of imaged embryos annotated” value in assay [3] is 1. For the same compound, in assay [4], the “pronephric angle neck segment” value is 0.997 ± 0.078.

`CN(CCOc1ccc(CC2SC(=O)NC2=O)cc1)c1ccccn1` (centres undefined) [Rosiglitazone Hydrochloride] showed a glomerular separation in assay [1] of 1.04 ± 0.39. Further, in assay [2], the glomerular width came out at 0.964 ± 0.03. Moreover, the “fraction of imaged embryos annotated” value in assay [3] was determined as 0.833. In addition, the “pronephric angle neck segment” value in assay [4] was 0.9727 ± 0.0063.

On to `C[C@@H](O[C@H]1OCCN(Cc2n[nH]c(=O)[nH]2)[C@H]1c1ccc(F)cc1)c1cc(C(F)(F)F)cc(C(F)(F)F)c1` [Aprepitant], for which the glomerular separation in assay [1] came out at 0.995 ± 0.34. In assay [2], this compound registered a glomerular width of 1.09 ± 0.076. Moreover, the “fraction of imaged embryos annotated” value in assay [3] amounted to 0.667. Moreover, in assay [4], the “pronephric angle neck segment” value was 1.05 ± 0.059.

With `CC(=O)[C@H]1CC[C@H]2[C@@H]3C=CC4=CC(=O)CC[C@@]4(C)[C@@H]3CC[C@]12C` [Dydrogesterone], the glomerular separation in assay [1] was found to be 1.29 ± 0.6. In assay [2], this compound yielded a glomerular width of 1.04 ± 0.02. Moreover, in assay [3], the “fraction of imaged embryos annotated” value stood at 0.833. For the same compound, the “pronephric angle neck segment” value in assay [4] amounted to 0.973 ± 0.012.

With `C=CCSCC1Nc2cc(Cl)c(S(N)(=O)=O)cc2S(=O)(=O)N1` (centres undefined) [Althiazide], the glomerular separation in assay [1] amounted to 1.08 ± 0.28. Moreover, the glomerular width in assay [2] was determined as 0.962 ± 0.12. Further, the “fraction of imaged embryos annotated” value in assay [3] turned out to be 0.5. Also, in assay [4], the “pronephric angle neck segment” value amounted to 1.09 ± 0.083.

`CN1CCN(c2c(F)cc3c(=O)c(C(=O)O)cn(CCF)c3c2F)CC1` [Fleroxacin] yielded a glomerular separation in assay [1] of 0.566 ± 0.3. The glomerular width in assay [2] turned out to be 0.977 ± 0.049. Further, the “fraction of imaged embryos annotated” value in assay [3] was found to be 0.917. In addition, the “pronephric angle neck segment” value in assay [4] was 1.049 ± 0.0028.

In turn, `O=C1CN2Cc3c(ccc(Cl)c3Cl)N=C2N1` [Anagrelide] displayed a glomerular separation in assay [1] of 1.1 ± 0.67. The glomerular width in assay [2] is 0.932 ± 0.098. Further, the “fraction of imaged embryos annotated” value in assay [3] worked out at 0.917. Besides, the “pronephric angle neck segment” value in assay [4] came to 0.988 ± 0.027.

For the compound `CCc1c2c(nc3ccc(OC(=O)N4CCC(N5CCCCC5)CC4)cc13)-c1cc3c(c(=O)n1C2)COC(=O)[C@]3(O)CC` [Irinotecan hydrochloride trihydrate], in assay [1], the glomerular separation was 1.09 ± 0.45. For the same compound, in assay [2], the glomerular width was 1.02 ± 0.022. Further, in assay [3], the “fraction of imaged embryos annotated” value came out at 0.667. The “pronephric angle neck segment” value in assay [4] came out at 1.02 ± 0.028.

Compound `CN1CCC(=C2c3ccccc3Sc3ccccc32)CC1` [Pimethixene maleate] yielded a glomerular separation in assay [1] of 1.32 ± 0.41. Besides, the glomerular width in assay [2] is 1.01 ± 0.021. Moreover, in assay [3], the “fraction of imaged embryos annotated” value was determined as 0.917. In addition, in assay [4], the “pronephric angle neck segment” value came out at 1.062 ± 0.0083.

The compound `CC(C)NC(=N)NC(=N)Nc1ccc(Cl)cc1` [Proguanil hydrochloride] displayed a glomerular separation in assay [1] of 1.2 ± 0.52. This compound had a glomerular width in assay [2] of 0.978 ± 0.0098. For the same compound, in assay [3], the “fraction of imaged embryos annotated” value is 0.917. Further, the “pronephric angle neck segment” value in assay [4] was determined as 1.02 ± 0.054.

As to `CCOC(=O)c1ccc(N)cc1` [Benzocaine], the glomerular separation in assay [1] was 1.45 ± 0.34. The same compound showed a glomerular width in assay [2] of 0.901 ± 0.021. Further, the “fraction of imaged embryos annotated” value in assay [3] amounted to 0.833. In assay [4], the “pronephric angle neck segment” value came to 1.02 ± 0.016.

In the case of `Clc1ccc2nsnc2c1NC1=NCCN1` [Tizanidine hydrochloride], in assay [1], the glomerular separation was found to be 1.02 ± 0.43. Besides, the glomerular width in assay [2] is 1.01 ± 0.016. For the same compound, in assay [3], the “fraction of imaged embryos annotated” value was determined as 0.833. Further, the “pronephric angle neck segment” value in assay [4] came to 0.984 ± 0.036.

`Nc1ccn([C@@H]2CS[C@H](CO)O2)c(=O)n1` [Lamivudine]: the glomerular separation in assay [1] came out at 0.982 ± 0.27. Besides, the glomerular width in assay [2] stood at 0.984 ± 0.042. In assay [3], the “fraction of imaged embryos annotated” value came to 0.667. The “pronephric angle neck segment” value in assay [4] turned out to be 0.987 ± 0.031.

With `Nc1nc(NC2CC2)c2ncn([C@H]3C=C[C@@H](CO)C3)c2n1` [Abacavir Sulfate], the glomerular separation in assay [1] was 0.958 ± 0.35. Further, the glomerular width in assay [2] worked out at 1.05 ± 0.052. The “fraction of imaged embryos annotated” value in assay [3] was found to be 0.9. Besides, the “pronephric angle neck segment” value in assay [4] came out at 1.04 ± 0.034.

In turn, `N=C(N)N/N=C/c1c(Cl)cccc1Cl` [Guanabenz acetate] came in with a glomerular separation in assay [1] of 1.12 ± 0.47. This compound yielded a glomerular width in assay [2] of 1.072 ± 0.01. Further, the “fraction of imaged embryos annotated” value in assay [3] was determined as 1. The “pronephric angle neck segment” value in assay [4] is 0.9461 ± 0.00069.

As for `COC(=O)Nc1nc2cc(C(=O)c3ccccc3)ccc2[nH]1` [Mebendazole], the glomerular separation in assay [1] was found to be 4.75 ± 1.7. The glomerular width in assay [2] is 0.552 ± 0.014. In assay [3], the “fraction of imaged embryos annotated” value worked out at 0. Further, the “pronephric angle neck segment” value in assay [4] stood at 1.91 ± 0.057.

`CO[C@H]1/C=C/O[C@@]2(C)Oc3c(C)c(O)c4c(O)c(c5c(nc6cc(C)ccn65)c4c3C2=O)NC(=O)/C(C)=C\C=C\[C@H](C)[C@H](O)[C@@H](C)[C@@H](O)[C@@H](C)[C@H](OC(C)=O)[C@@H]1C` [Rifaximin] displayed a glomerular separation in assay [1] of 0.666 ± 0.16. Besides, the glomerular width in assay [2] is 1.06 ± 0.019. In addition, the “fraction of imaged embryos annotated” value in assay [3] was determined as 0.833. In assay [4], the “pronephric angle neck segment” value is 0.984 ± 0.022.

Regarding `CC(=O)[C@@]1(O)CC[C@H]2[C@@H]3C[C@H](C)C4=CC(=O)C=C[C@]4(C)[C@@]3(F)[C@@H](O)C[C@@]21C` [Fluorometholone], the glomerular separation in assay [1] was found to be 1.11 ± 0.27. Also, the glomerular width in assay [2] turned out to be 1.174 ± 0.0086. For the same compound, the “fraction of imaged embryos annotated” value in assay [3] was 0.417. For the same compound, in assay [4], the “pronephric angle neck segment” value was 0.997 ± 0.035.

As for `CC(C)C(=O)OCC(=O)[C@@]12O[C@H](C3CCCCC3)O[C@@H]1C[C@H]1[C@@H]3CCC4=CC(=O)C=C[C@]4(C)[C@H]3[C@@H](O)C[C@@]12C` [Ciclesonide], in assay [1], the glomerular separation stood at 1.7 ± 0.91. The glomerular width in assay [2] was found to be 0.937 ± 0.0044. Moreover, the “fraction of imaged embryos annotated” value in assay [3] worked out at 0.333. In addition, the “pronephric angle neck segment” value in assay [4] came out at 1.06 ± 0.066.
